Test results taken from PubChem BioAssay (NCI).
Compounds without any hit were thinned out: in the full panel of roughly 79,000, 15% have a hit. Active and inactive are the calls of the source. No stated cut-off is given here; in the data, active means growth inhibition above about 70%; inactive means the rest.

Tests used:
[1] = NCI Yeast Anticancer Drug Screen. Data for the rad50 strain (AID 155);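 further: 0% = growth of vehicle-only cultures of the same strain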; conditions: S. cerevisiae rad50 strain growth inhibition; at 50.0 µM; stronger effect = higher value
Method in brief: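 Relative growth inhibition (compound vs vehicle) was measured in yeast with a defined repair-gene alteration.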

[2] = NCI Yeast Anticancer Drug Screen. Data for the mec2-1 strain (AID 157); conditions: S. cerevisiae mec2-1 strain, at 50.0 µM, stronger effect = higher value
Method in brief: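 mec2-1 yeast strain, carrying an alteration in DNA damage repair or cell cycle control, was exposed to compounds; growth inhibition was measured relative to vehicle-treated controls.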

[3] = NCI Yeast Anticancer Drug Screen. Data for the sgs1 mgt1 strain (AID 161);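 further: 0% = growth of cultures given vehicle only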; conditions: S. cerevisiae sgs1 mgt1 strain, at 50.0 µM, stronger effect = higher value
Method in brief: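 Percent growth inhibition was derived by comparing compound-exposed mutant yeast with vehicle-exposed cultures. The strain carries alterations in DNA damage repair.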

[4] = NCI Yeast Anticancer Drug Screen. Data for the cln2 rad14 strain (AID 165);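 further: 0% = growth equal to vehicle treated cultures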; conditions: S. cerevisiae cln2 rad14 strain, at 50.0 µM, stronger effect = higher value
Method in brief: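 Yeast carrying cln2 and rad14 alterations (cell cycle control and DNA damage repair) were exposed to compounds. Growth inhibition was measured against vehicle-treated controls.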

[5] = NCI Yeast Anticancer Drug Screen. Data for the bub3 strain (AID 167); conditions: S. cerevisiae bub3 mutant strain, at 50.0 µM, stronger effect = higher value
Method in brief: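 Screening used yeast with an engineered genetic alteration affecting cell cycle control. Compound-exposed cultures were compared with vehicle cultures, and reduced growth was taken as inhibition.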

[6] = NCI Yeast Anticancer Drug Screen. Data for the mlh1 rad18 strain (AID 175); conditions: S. cerevisiae mlh1 rad18 strain growth inhibition; at 50.0 µM; stronger effect = higher value
Method in brief: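 Growth inhibition of the yeast strain was measured after compound exposure and expressed relative to vehicle-treated controls. The strain carries defined defects in DNA damage repair.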

Structure (SMILES) | growth inhibition [1] | growth inhibition [2] | growth inhibition [3] | growth inhibition [4] | growth inhibition [5] | growth inhibition [6]
CN(C)CCCOc1ccc(/C=C2/CCC/C(=C/c3ccc(OCCCN(C)C)cc3)C2=O)cc1 | 22.6% (inactive) | 14.8% (inactive) | 19.8% (inactive) | 26.1% (inactive) | 18.7% (inactive) | 3.35% (inactive)
O=C(N(CCc1ccc(O)cc1)Cc1ccc2c(c1)OCO2)C(F)(F)F | 98% (active) | 96.8% (active) | 92.4% (active) | 92.4% (active) | 97.2% (active) | 98.6% (active)
CC(C)OC(=O)C1=C(C(=O)OC(C)C)CCCC1 | 4.8% (inactive) | 21.6% (inactive) | 4.4% (inactive) | 13.2% (inactive) | 3.1% (inactive) | 13.7% (inactive)
COC(c1ccccc1)c1ccccc1 | -21.1% (inactive) | 4.9% (inactive) | 29.5% (inactive) | -16.4% (inactive) | 1.75% (inactive) | -8% (inactive)
Nc1ncnc2c1c1c(=O)[nH]c(=O)[nH]c1n2C1OC(CO)C(O)C1O (stereo not given) | -1.95% (inactive) | 1.8% (inactive) | 7.35% (inactive) | 2.15% (inactive) | -7.55% (inactive) | -44.5% (inactive)
